Test results from PubChem BioAssay AID1851 (National Center for Advancing Translational Sciences (NCATS), 2009).
Values joined by “and” are separate entries in the source; they are usually repeats but may differ in a detail not shown here. Equal values may be shown once. Screen size: about 16,000 compounds; about 5,100 (32%) were called active. Another 25% or so got no clear call; they are omitted. The list shows a part of the results. A number with no mark means an inactive call. Calls follow the shape of the dose curve; as a rule, active = well fitted curve in the direction sought with a large enough effect; inconclusive = small, poorly fitted or top-dose-only effect, or effect the other way; inactive = no such curve, though single readings can be large or run the other way.

Target: Cytochrome P450 3A4 (Homo sapiens) (UniProt P08684)
Assay: Cytochrome panel assay with activity outcomes
Settings: recombinant CYP, pro-luciferin dealkylation, luminescence, p450-cyp3a4; series mostly up to 57.1 µM
% is scaled to controls: 0 for no effect and ±100 for the full control effect.

Chain of Cytochrome P450 3A4 (Homo sapiens) (P08684 whole entry, looked up): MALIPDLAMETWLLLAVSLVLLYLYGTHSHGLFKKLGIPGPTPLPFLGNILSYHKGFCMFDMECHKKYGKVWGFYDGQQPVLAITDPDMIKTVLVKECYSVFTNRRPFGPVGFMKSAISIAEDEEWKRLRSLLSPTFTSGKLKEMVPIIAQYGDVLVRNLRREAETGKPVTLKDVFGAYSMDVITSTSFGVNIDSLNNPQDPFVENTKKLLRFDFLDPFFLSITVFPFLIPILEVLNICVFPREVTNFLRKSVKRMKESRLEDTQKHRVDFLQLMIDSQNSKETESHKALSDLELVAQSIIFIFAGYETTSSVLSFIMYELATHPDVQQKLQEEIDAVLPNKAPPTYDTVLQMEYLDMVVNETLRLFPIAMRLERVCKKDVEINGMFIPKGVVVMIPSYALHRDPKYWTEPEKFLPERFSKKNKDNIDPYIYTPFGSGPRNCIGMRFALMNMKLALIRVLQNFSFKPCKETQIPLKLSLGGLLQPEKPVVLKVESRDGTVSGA

SMILES	AC50	activity, negative = inhibition
CCCCCN1CC(O)=C(c2nc(-c3ccc(Cl)cc3)cs2)C1=N	inactive	–
O=C(CCN1C(=O)c2ccccc2C1=O)NC(=S)Nc1cccc(Cl)c1	15.8 µM (active)	–
Cc1c2c(nc3ccccc13)-c1cccc(=O)n1C2	12.6 µM (active)	–
O=C(CCN1C(=O)C2C3C=CC(C3)C2C1=O)NCCN1CCCc2ccccc21 (stereo unspecified)	3.98 µM (active)	–
COc1cc(C2C(C#N)=C(N)N(Nc3ccccc3)C3=C2C(=O)CC(C)(C)C3)ccc1OCc1ccccc1 (stereo unspecified)	2.82 µM (active)	–
CCCOC(=O)c1c(-c2ccccc2)nc(CC)c(C(=O)SCC)c1CCC	10 µM (active)	–
CS(=O)(=O)N1CCC2(CCCN(c3ccncc3)C2)CC1	inactive	–
COc1ccc(C(O)c2nccn2Cc2ccccc2)cc1 (stereo unspecified)	–	-29.5% [at 11.4 µM]
N#Cc1c(Cl)cccc1-n1ccnc1	1 µM (active)	–
CCCCCCCCCCCC1=C(O)C(=O)C=C(O)C1=O	inactive	–
COc1ccccc1N1CCN(CCCCNC(=O)c2ccc(-c3ccc(C(C)=O)cc3)cc2)CC1	inactive	–
NCC[C@H](N)C(=O)O	–	-6.61% [at 11.4 µM]
CCN(CCO)Cc1csc2cccc(Br)c12	inactive	–
O=C(NCCO[N+](=O)[O-])c1cccnc1	inactive	–
COCCn1c(=O)c(-c2ccc(OC)cc2)nc2cnc(N3CCNCC3)nc21	15.8 µM (active)	–
CCc1c(O)nc2sc3ccccc3n2c1=O	inactive	–
Cc1ccc(-[n+]2cc(=O)o[nH]2)cc1	–	-10.5% [at 11.4 µM]
O=C1c2ccccc2-c2ccc(NC(=O)[C@H]3CCCC[C@@H]3C(=O)O)cc21	–	-29% [at 11.4 µM]
CCc1nnc(NC(=O)C2CCN(C(=O)NC3CCCCC3)CC2)s1	inactive	–
COc1cccc(-c2ccc3ncnc(N4CCN(C)CC4)c3c2)c1	15.8 µM (active)	–
Cc1[nH]c2ccccc2c1/C=C/c1cc[n+](C)cc1	inactive	–

SMILES	AC50	activity, negative = inhibition
Cc1nc(NC(=O)c2ccccc2)sc1-c1csc(Nc2ccc(F)cc2)n1	10 µM (active)	–
O=C(O)[C@H](Cc1ccc(O)c([N+](=O)[O-])c1)N1C(=O)c2ccccc2C1=O	–	6.92% [at 11.4 µM]
C[C@H]1NC(=O)NC1=O	inactive	–
CCCCC#Cc1nc(NC)c2ncn([C@@H]3O[C@@H](CO)[C@H](O)[C@H]3O)c2n1	inactive	–
C=CCn1c(SCC(=O)NC2CCCCC2)nnc1C1CCCCC1	8.91 µM (active)	–
COc1ncc2ncc(=O)n(C3CC3)c2n1	inactive	–
Cn1cc(C(=O)c2cccc(Cl)c2Cl)cc1C(=O)O	inactive	–
Cc1cc(SC(C)C(=O)Nc2c(C)n(C)n(-c3ccccc3)c2=O)nc2ccccc12 (stereo unspecified)	12.6 µM (active)	–
CN1CCN(c2nc(-c3cccc(C#N)c3)nc3ccccc23)CC1	15.8 µM (active)	–
FC(F)(F)c1ccccc1-c1ccc2ncnc(NC3CC3)c2c1	1.58 µM (active)	–
COc1ccccc1-c1ccc2ncnc(NCCNC(C)=O)c2c1	20 µM (active)	–
COc1cc2c(cc1OC)-c1cc(NCc3ccccn3)nc(=O)n1CC2	inactive	–
O=C(CCc1ccccc1)NNC(=O)C1CCCCC1	–	-0.205% [at 2.29 µM]
CC(=O)N1CCC2(CCN(Cc3ccncc3)CC2)CC1	inactive	–
O=C(NCC1CCCO1)c1ccc(CS(=O)(=O)Cc2ccc(F)cc2)o1 (stereo unspecified)	inactive	–
O=C(CSc1nnc(-c2ccco2)n1-c1ccccc1)NCc1ccco1	15.8 µM (active)	–
CC1CN(C(=S)NC(=O)c2ccc([N+](=O)[O-])cc2)CC(C)O1 (stereo unspecified)	–	2.57% [at 2.29 µM]
O=C1c2ccccc2C(=O)N1CCCCN(C(=O)c1cccc([N+](=O)[O-])c1)c1ccc(Cl)cc1	11.2 µM (active)	–
c1ccc(CSc2nnc([C@@H]3CCCN3)o2)cc1	–	-4.35% [at 11.4 µM]
COc1cc2nc(N(C)CCCNC(=O)[C@@H]3CCCO3)nc(N)c2cc1OC	inactive	–
COCCNC(=O)c1onc(CSc2cccc(Cl)c2)c1C(=O)O	inactive	–

SMILES	AC50	activity, negative = inhibition
COc1ccccc1C1/C(=C(/O)c2ccccc2)C(=O)C(=O)N1CCO (stereo unspecified)	inactive	–
CCc1ccc2c(c1)cc(CN(C(=S)Nc1cccc(C)c1)C1CC1)c1nnnn12	2.24 µM (active)	–
CCN=C(N)CSS(=O)(=O)O	–	-8.49% [at 11.4 µM]
Cc1nc2cnc(N3CCNCC3)nc2n(Cc2cccs2)c1=O	3.16 µM (active)	–
COCC(=O)N1CCC2(CC1)CN(Cc1ccccc1OC)C2	inactive	–
COC(=O)[C@@H]1CC[C@H](C)[C@@H](c2ccc(C)cc2)N1C(=O)c1ccc(/C=N\O[C@@H](C)c2cn([C@H](CO)Cc3ccccc3)nn2)cc1	1.26 µM (active) and 3.16 µM (active)	–
O=C1/C(=C\c2ccc(Br)o2)SC(=Nc2ccccc2)N1c1ccccc1	inactive	–
Cc1ccc(/C=C2\OC(=O)c3ccccc32)cc1	12.6 µM (active)	–
COc1ccc(NC(=O)c2cc(-c3cccnc3)nc3ccc(C)cc23)cc1OC	1.41 µM (active)	–
Cc1nc2sccn2c(=O)c1Cl	inactive	–
Cn1c(=O)oc2cc(S(=O)(=O)NCCC(=O)N3CC=C(c4ccccc4)CC3)ccc21	12.6 µM (active)	–
NCC[C@H]1CCC[C@H](CCN)N1	inactive	–
CC(C(=O)Nc1ccccc1Sc1ccccc1)N(c1ccccc1)S(C)(=O)=O (stereo unspecified)	5.01 µM (active)	–
CC(C)C(=O)NCCCc1ccccc1	–	2.86% [at 11.4 µM]
CN(C)c1ccc(-c2nc3n(n2)C(c2cccnc2)C2=C(CC(C)(C)CC2=O)N3)cc1 (stereo unspecified)	2.24 µM (active)	–
CC(C)NC(=O)N1CC2(CCN(C(=O)c3cc(C(F)(F)F)cc(C(F)(F)F)c3)CC2)C1	inactive	–
C(=N/Nc1nnc2c(n1)[nH]c1ccccc12)/c1cccnc1	3.98 µM (active)	–
CC(C)NC(=O)N1CCN(c2ccncc2S(=O)(=O)N2CCOCC2)CC1	–	-21.8% [at 2.29 µM]
O=S(=O)(c1ccccc1)N1CCC2(CCCN(c3ccccc3)C2)CC1	3.98 µM (active)	–
